# A number with no mark means an inactive call. Results filed as inconclusive are left out. Entries that show only a call come without a potency. Active and inactive are the calls of the source. Calls come from the whole dose curve; as a rule, active = well fitted curve in the direction sought with a large enough effect; inconclusive = small, poorly fitted or top-dose-only effect, or another doubt; inactive = no such curve, though single readings can be large; an effect the other way counts as inactive or inconclusive.
# What was measured:
# [1] = Primary redox qHTS assay for identification of artifact compounds. (AID 1845223)
# Outline: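 Amplex Red (25 uM) and HRP (250 mU/mL) in HBSS, with compounds for 15 min, then 250 uM DTT for 30 min, room temperature, dark. Fluorescence 525/598 nm read; normalized to DMSO and 10 uM DA3003; Hill fit.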
# [2] = target: Cytochrome P450 3A4 (Homo sapiens) (UniProt P08684); assay: qHTS for inhibitors of CYP3A4 against the NCATS DSHEA and TCM libraries (AID 1919971);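 note: inhibition lowers luminescence from luciferin made by CYP3A4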
# Outline: (§1)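 Luminescent P450-Glo readout. Enzyme plus pro-luciferin substrate in manufacturer buffer (typically 100 mM KPO4); 15 min RT preincubation; 1x NADPH regenerating system, 30-45 min RT in the dark; detection reagent 30 min.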
# [3] = target: Cytochrome P450 2D6 (Homo sapiens) (UniProt P10635); assay: qHTS for inhibitors of CYP2D6 against the NCATS DSHEA and TCM libraries (AID 1919972)
# Outline: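 Steps: enzyme plus luciferin substrate dispensed; test substances pinned; 15 min RT; 1x NADPH regenerating solution added, 30–45 min RT protected from light; detection reagent, 30 min RT; luminescence measured. Minus-enzyme wells as background.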
# [4] = target: Cytochrome P450 2C9 (Homo sapiens) (UniProt P11712); assay: qHTS for inhibitors of CYP2C9 against the NCATS DSHEA and TCM libraries (AID 1919973);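 note: luminogenic pro-luciferin CYP2C9 substrate turned into luciferin with NADPH regeneration; series mostly up to about 34 µM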
# Outline: as §1
# [5] = target: Cytochrome P450 2C19 (Homo sapiens) (UniProt P33261); assay: qHTS for inhibitors of CYP2C19 against the NCATS DSHEA and TCM libraries (AID 1919974);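 note: luminescence from luciferin released by CYP2C19 oxidation of a pro-luciferin substrate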
# Outline: as §1
# [6] = KB-3-1 P-gp reporter qHTS against the NCATS DSHEA and TCM libraries (AID 1919975)
# Outline: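 Cell viability by CellTiter-Glo luminescence following ~72 h compound exposure (concentration-response). Uses parental, non-P-gp-overexpressing KB-3-1 line, 500 cells/well in DMEM/10% FBS, attached ~4 h before dosing.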
# [7] = qHTS Counterscreen for compound interference against the NCATS DSHEA and TCM libraries (AID 1919978); conditions: firefly luciferase detection reagent interference, luminescence;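 note: compounds preincubated with 1 µM D-luciferin or buffer before detection reagent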
# Outline: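 With 1 uM D-luciferin or phosphate buffer only, compounds at final 19.5 nM–39.8 uM were incubated for 15 min at room temperature. Luciferase detection reagent was then added, and luminescence was measured after a further 30 min at room temperature.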
# [8] = Dual reporter qHTS for agonist of Pregnane X Receptor (hPXR) against the NCATS DSHEA and TCM libraries: Fluorescence readout (AID 1920058)
# Excerpt: Assay Development and Screening Technology Laboratory (ADST)
# National Center for Advancing Translational Sciences (NCATS), Rockville, MD
# National Institute of Health (NIH), Bethesda, Maryland
# Dietary Supplements and Natural Products have minor oversight of their safety and efficacy. We assembled a collection of Dietary Supplements and Natural Products (DSNP) as well as Traditional Chinese Medicinal (TCM) Plant extracts, which were screened against an in vitro panel of assays, including a liver cytochrome p450 enzyme panel, CAR/PXR signaling pathways, and P-gp transporter assays, to assess their activity. This pipeline facilitated the interrogation of Natural Product-Drug Interaction (NaPDI) through prominent metabolizing pathways. In addition, we compared the activity profiles of the DSNP/TCM substances with those of an approved drug collection. Many of the approved drugs have well-annotated mechanisms of action (MOA) while the MOAs for most of the DSNP and TCM samples remain unknown. Based on the premise that compounds with similar activity profiles tend to share similar targets or MOA, we clustered the library activity profiles to identify overlap with the NCATS Pharmaceutical Collection to predict the MOAs of the DSNP/TCM substances. Overall, we highlight four significant bioactivity profiles (measured by p-values) as examples of this prediction. To assess broad cytotoxicity, we employed screening against a HepG2 cell line. In addition, transporter-mediated drug interactions are utilized in the characterization of DDIs using a P-glycoprotein (P-gp) assays. To profile potential P-gp activity, a differential cell viability was measured against two cell lines: a parental KB-3-1 human cervical adenocarcinoma cell line and the drug-resistant subline KB-8-5-11 that overexpresses P-gp.
# To this end, we profiled both collections for potential CAR and/or PXR activity, employing a previously published 1536-well qHTS assay.
# [1] Lee TD, et al. A High-Throughput Screen of a Library of Therapeutics Identifies Cytotoxic Substrates of P-glycoprotein. Mol Pharmacol. Nov 2019;96(5):629-640. doi:10.1124/mol.119.115964
# For PXR luciferase reporter gene assays, we used hPXR-LucHepG2cells provided by Dr. Taosheng Chen (Department of Chemical Biology and Therapeutics, St. Jude Children's Research Hospital). Cells were cultured in EMEM supplemented with 10% fetal bovine serum, 100U/mL penicillin and 100ug/mL streptomycin, and 500ug/mL of geneticin.
# PROTOCOL TABLE (as described by Inglese J, Shamu CE and Guy RK. 2007)
# SEQUENCE No. (e.g., 1, 2, 3, etc.); PARAMETER (e.g., Cells, Incubation, Reagent, etc.); VALUE; DESCRIPTION.
# 1; Cells; 5 uL; hPXR-LucHepG2; white solid-bottom Greiner plate.
# 2; Incubation; 5h; 37C, 95% humidity, 5% CO2
# 3; Compounds and control; 23 nL; Kalypsis pintool (Wako USA).
# 4; Reagent; 1uL; rifampicin (RIF) in the antagonist mode.
# 6; Reagent; 1 uL; CellTiter-Fluor detection reagent.
# 7; Incubation; 1 hr; 37C, 5% CO2.
# 8; Read; Fluorescence; ViewLux plate reader.
# 9; Reagent; 4 uL; ONE-Glo Luciferase detection reagent.
# 10; Incubation; 30 min; room temperature.
# 11; Read; Luminescence; ViewLux plate reader.
# NOTES (numbers refer to Sequence numbers above)
# 1. Briefly, 5uL of hPXR-LucHepG2 cells in phenol red-free DMEM containing 5% charcoal-stripped FBS, 1 mM sodium pyruvate (Invitrogen), 2 mM L-glutamine (Invitrogen), and 100 U/mL penicillin and 100ug/mL streptomycin were dispensed using a BioRAPTR FRD at 4 x 10^5cells/mL (2000cells/well) in tissue culture-treated 1536-well white assay plates (GreinerBio-One).
# 2. Plates were incubated for 5h at 37C, 95% humidity, and 5% CO2 to allow for cell attachment.
# 3. Compounds (final concentration for most substances ranged from 15.6 nM to 45.9 µM), positive control rifampicin (RIF; final concentration range of 2.8 nM to 92 µM for the agonist mode), and cytotoxicity control tetraoctyl ammonium bromide (final concentration of 92 µM) were transferred (23 nL) via pintool (Wako Automation).
# 4-5. […]
# [9] = target: Nuclear receptor subfamily 1 group I member 2 (Homo sapiens) (UniProt O75469); assay: Dual reporter qHTS for agonist of Pregnane X Receptor (hPXR) against the NCATS DSHEA and TCM libraries: Luminescence readout (AID 1920059)
# Outline: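 hPXR-LucHepG2 cells in phenol red-free DMEM with 5% charcoal-stripped FBS, 2000 cells/well, attached 5 h, then exposed 24 h at 37C to compounds; rifampicin as positive agonist control (2.8 nM–92 uM). Luciferase luminescence read.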
# Chain of Cytochrome P450 2C9 (Homo sapiens) (P11712 whole entry, looked up): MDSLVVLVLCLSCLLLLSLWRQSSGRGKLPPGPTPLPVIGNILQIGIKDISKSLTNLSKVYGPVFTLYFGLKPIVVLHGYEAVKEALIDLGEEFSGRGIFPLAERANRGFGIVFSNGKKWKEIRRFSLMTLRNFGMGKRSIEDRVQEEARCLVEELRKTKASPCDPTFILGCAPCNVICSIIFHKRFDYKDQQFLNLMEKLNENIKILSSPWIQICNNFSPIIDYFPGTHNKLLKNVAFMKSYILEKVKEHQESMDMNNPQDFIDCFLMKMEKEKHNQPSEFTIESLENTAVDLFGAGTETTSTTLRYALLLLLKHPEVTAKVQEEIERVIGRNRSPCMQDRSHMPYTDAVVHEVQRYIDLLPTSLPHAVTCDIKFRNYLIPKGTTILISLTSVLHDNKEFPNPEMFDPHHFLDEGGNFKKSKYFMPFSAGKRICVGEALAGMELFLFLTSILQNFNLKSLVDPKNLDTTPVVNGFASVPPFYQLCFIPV
# Chain of Cytochrome P450 2C19 (Homo sapiens) (P33261 whole entry, looked up): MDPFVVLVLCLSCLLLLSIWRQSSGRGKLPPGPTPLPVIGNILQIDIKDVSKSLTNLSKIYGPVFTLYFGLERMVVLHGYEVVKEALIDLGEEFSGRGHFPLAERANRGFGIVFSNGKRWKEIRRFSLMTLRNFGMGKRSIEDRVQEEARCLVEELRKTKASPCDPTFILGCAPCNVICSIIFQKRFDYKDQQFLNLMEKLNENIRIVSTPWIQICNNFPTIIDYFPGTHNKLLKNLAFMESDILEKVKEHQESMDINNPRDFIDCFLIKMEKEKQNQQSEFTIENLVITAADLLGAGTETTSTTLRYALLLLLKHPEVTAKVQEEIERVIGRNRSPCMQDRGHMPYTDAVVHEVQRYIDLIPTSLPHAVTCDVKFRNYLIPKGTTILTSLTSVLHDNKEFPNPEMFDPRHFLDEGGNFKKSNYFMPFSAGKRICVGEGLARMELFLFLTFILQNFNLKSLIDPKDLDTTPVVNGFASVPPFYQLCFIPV
# Chain of Cytochrome P450 2D6 (Homo sapiens) (P10635 whole entry, looked up): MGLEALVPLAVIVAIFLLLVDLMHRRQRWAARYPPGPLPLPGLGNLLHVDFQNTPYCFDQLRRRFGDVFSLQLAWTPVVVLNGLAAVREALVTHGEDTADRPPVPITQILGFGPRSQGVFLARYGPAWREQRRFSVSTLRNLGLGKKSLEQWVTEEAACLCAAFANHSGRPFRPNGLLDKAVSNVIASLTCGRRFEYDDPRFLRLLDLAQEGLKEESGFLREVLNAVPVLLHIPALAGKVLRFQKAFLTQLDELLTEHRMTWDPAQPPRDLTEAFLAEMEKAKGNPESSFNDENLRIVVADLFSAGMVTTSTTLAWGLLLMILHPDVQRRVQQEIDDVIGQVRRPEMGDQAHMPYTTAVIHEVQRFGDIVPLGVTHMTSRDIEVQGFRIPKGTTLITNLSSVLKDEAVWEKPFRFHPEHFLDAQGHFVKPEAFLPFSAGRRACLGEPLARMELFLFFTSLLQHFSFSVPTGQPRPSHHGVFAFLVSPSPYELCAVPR
# Chain of Nuclear receptor subfamily 1 group I member 2 (Homo sapiens) (O75469 whole entry, looked up): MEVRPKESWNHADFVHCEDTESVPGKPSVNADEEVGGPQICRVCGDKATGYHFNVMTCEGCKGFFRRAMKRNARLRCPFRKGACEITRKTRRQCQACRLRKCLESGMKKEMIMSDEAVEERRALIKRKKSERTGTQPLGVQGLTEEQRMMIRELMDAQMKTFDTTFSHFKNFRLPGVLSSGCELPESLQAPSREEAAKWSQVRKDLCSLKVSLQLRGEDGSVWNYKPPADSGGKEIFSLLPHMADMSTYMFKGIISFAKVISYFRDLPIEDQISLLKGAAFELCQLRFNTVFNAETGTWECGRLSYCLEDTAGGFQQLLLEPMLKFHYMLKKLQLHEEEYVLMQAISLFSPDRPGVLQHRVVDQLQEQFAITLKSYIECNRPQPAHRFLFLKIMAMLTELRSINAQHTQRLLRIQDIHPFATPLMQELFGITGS
# Chain of Cytochrome P450 3A4 (Homo sapiens) (P08684 whole entry, looked up): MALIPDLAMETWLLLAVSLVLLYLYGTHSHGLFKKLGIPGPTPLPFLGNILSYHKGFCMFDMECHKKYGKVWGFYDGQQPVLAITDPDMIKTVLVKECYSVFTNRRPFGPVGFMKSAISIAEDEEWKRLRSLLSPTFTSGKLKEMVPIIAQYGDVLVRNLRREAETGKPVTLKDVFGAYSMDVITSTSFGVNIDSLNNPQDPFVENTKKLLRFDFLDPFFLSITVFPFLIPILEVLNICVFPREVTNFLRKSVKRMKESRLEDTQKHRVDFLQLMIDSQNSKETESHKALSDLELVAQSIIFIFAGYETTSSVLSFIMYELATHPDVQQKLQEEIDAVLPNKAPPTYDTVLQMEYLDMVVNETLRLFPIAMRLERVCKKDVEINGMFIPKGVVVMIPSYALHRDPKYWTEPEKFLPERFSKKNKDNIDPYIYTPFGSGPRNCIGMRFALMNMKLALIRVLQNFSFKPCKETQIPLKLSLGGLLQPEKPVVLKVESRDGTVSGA
smiles,measurement,setting,value
CCC[C@@H]1C[C@@H](C(=O)N[C@H](C(C)Cl)[C@H]2O[C@H](SC)[C@H](O)[C@@H](O)[C@H]2O)N(C)C1 (stereo not given in full),Potency,[1],inactive
C=C(C)C(=O)O[C@H]1C[C@@](C)(OC(C)=O)[C@@]2(O)CC[C@@](C)(O)[C@H](OC(C)=O)[C@@]23OC(=O)C(COC)=C13,Potency,[1],inactive
C[C@@H]1CC[C@]2(C)C3(C)CC[C@@]2(OC3=O)[C@@]12C[C@H](c1ccoc1)OC2=O,Potency,[1],inactive
CC(=O)O[C@H]1[C@H](Oc2ccccc2COC(=O)C2(O)C=CCCC2=O)O[C@H](CO)[C@@H](O)[C@@H]1O (stereo not given in full),Potency,[1],inactive
C=C(C(=O)O)C1CCC(C)C2CCC(=O)OC2(C)C1 (stereo not given),Potency,[1],inactive
CC(=O)O[C@H](C[C@@H](C)[C@H]1C(=O)[C@H](O)[C@@]2(C)[C@@H]3CCC4C(C)(C)[C@@H](O[C@@H]5OC[C@H](O)[C@H](O)[C@H]5O)CC[C@@]45C[C@@]35CC[C@]12C)[C@@H]1OC1(C)C (stereo not given in full),Potency,[1],inactive
COc1ccc(C)c2sc(NC(=O)c3ccncc3)nc12,Potency,[1],inactive
CC(=O)N(O)CCCCCN1C(=O)CCC1=O,Potency,[1],inactive
FC(F)(F)c1cc(C(F)(F)F)c2ccc3nc(-c4nnco4)cn3c2n1,Potency,[1],inactive
CC(=O)O[C@H]1CC[C@@]2(CI)C(=CC[C@@H]3[C@@H]2CC[C@]2(C)[C@@H]([C@H](C)CCCC(C)C)CC[C@@H]32)C1,redox activity (% of DA3003),[1],-3.63% [at 11.5 µM]
CCOc1nc2cccc(C(=O)OCc3oc(=O)oc3C)c2n1Cc1ccc(-c2ccccc2-c2noc(O)n2)cc1,Potency,[1],inactive
COC(=O)CC1(O)C(=O)Nc2ccccc21 (stereo not given),Potency,[1],inactive
CC(C)CC1(C(=O)OCc2ccc(O[C@@H]3O[C@H](CO)[C@@H](O)[C@H](O)[C@H]3O)cc2)CC(=O)OC(C(=O)O)CC(=O)OCC2OC(O1)C(OC(=O)/C=C/c1ccc(O)cc1)C(O)C2O (stereo not given in full),redox activity (% of DA3003),[1],23.6% [at 11.5 µM]
C/C=C1/[C@H](O[C@@H]2O[C@H](CO)[C@@H](O)[C@H](O)[C@H]2O)OC=C(C(=O)OC)[C@H]1CC(=O)O[C@@H]1O[C@H](CO)[C@@H](O)[C@H](O)[C@H]1O,Potency,[1],inactive
CCCC(N[C@@H](C)C(=O)N1[C@H](C(=O)O)C[C@@H]2CCCC[C@@H]21)C(=O)OCC (stereo not given in full),Potency,[1],inactive
CC1=C(/C=C/C(C)=C/C=C/C(C)=C/C=C/C=C(C)/C=C/C=C(C)/C=C/C2=C(C)CCCC2(C)C)C(C)(C)CCC1,outcome,[2],inactive
same,outcome,[3],inactive
same,Potency,[4],inactive
same,Potency,[5],inactive
same,outcome,[6],inactive
same,max response,[7],-3.35%
same,outcome,[8],inactive
same,outcome,[9],inactive
C=CC1C(O[C@@H]2O[C@H](CO)[C@@H](O)[C@H](O)[C@H]2O)OC=C(C(=O)OC)C1Cc1nccc2c1[nH]c1ccccc12 (stereo not given in full),Potency,[1],inactive
CC(=O)O[C@@H]1[C@H]2[C@@H](OC(=O)c3ccccc3)[C@@H](C)C[C@]2(O)[C@H](OC(C)=O)[C@@]2(C)[C@@H]3CC(C)(C)C(=O)[C@]3(OC(C)=O)C[C@@]12C,Potency,[1],inactive
